# Test results published in article PMC7862700, “An all-to-all approach to the identification of sequence-specific readers for epigenetic DNA modifications on cytosine”.
# Key:
# Test in all cases: DAPPL (digital affinity profiling via proximity ligation, sequencing); 10 mM Tris-HCl pH 7.5, 50 mM NaCl, 1 mM DTT, 4% glycerol, room temperature, 30 min; GST-TFs on glutathione beads, 16-mer random dsDNA library, 0.1% formaldehyde crosslink after washing; high values mean tight binding
# [1] = biological target: T1, FLI1 (Homo sapiens, UniProt Q01543 1-452); conditions: protein: recombinant; tags: N-terminal GST; dsDNA, one strand shown
# T1 sequence: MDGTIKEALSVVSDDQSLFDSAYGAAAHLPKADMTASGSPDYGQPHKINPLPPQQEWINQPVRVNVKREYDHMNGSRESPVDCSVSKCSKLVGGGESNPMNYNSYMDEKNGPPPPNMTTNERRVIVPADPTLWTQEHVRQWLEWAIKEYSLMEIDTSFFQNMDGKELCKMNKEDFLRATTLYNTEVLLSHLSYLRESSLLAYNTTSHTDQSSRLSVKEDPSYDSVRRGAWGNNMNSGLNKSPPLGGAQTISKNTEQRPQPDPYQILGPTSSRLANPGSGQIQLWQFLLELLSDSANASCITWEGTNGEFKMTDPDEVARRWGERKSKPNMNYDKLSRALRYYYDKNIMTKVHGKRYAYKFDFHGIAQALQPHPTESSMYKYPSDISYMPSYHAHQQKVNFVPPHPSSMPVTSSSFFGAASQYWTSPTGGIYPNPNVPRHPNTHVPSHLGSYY
# Method in brief: (§1)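 After expression in yeast as GST fusions, human transcription factors were bound to glutathione beads, DNA-barcoded and mixed with a tag-only sample. The pools were incubated with 200 nmole of a 16-mer random double-stranded DNA library in Tris/NaCl/DTT/glycerol buffer (30 min, room temperature), washed and crosslinked with 0.1% formaldehyde. Proximity ligation with BsaI/T4 ligase ran for 1 h at 37 °C, before PCR amplification and sequencing on an Illumina NextSeq500. Binding signal is a hexamer's read frequency for a factor divided by its frequency for the tag-only sample.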
# [2] = biological target: T2, ELK1 (Homo sapiens, UniProt P19419 1-428); conditions: protein: recombinant; tags: N-terminal GST; dsDNA, one strand shown
# T2 sequence: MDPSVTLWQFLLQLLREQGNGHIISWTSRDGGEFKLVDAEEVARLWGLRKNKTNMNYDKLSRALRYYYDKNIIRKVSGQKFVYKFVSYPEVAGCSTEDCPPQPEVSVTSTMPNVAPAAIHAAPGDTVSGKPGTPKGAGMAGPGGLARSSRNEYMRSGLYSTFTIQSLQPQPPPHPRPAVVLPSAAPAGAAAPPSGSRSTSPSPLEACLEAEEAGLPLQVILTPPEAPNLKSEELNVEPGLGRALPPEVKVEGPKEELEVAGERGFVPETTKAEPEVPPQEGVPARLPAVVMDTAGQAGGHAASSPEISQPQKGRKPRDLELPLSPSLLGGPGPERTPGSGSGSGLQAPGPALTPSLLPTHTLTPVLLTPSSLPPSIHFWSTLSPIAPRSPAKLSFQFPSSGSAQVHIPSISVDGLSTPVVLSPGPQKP
# Method in brief: as §1
# [3] = biological target: T3, GABPA (Homo sapiens, UniProt Q06546 1-454); conditions: protein: recombinant; tags: N-terminal GST; dsDNA, one strand shown
# T3 sequence: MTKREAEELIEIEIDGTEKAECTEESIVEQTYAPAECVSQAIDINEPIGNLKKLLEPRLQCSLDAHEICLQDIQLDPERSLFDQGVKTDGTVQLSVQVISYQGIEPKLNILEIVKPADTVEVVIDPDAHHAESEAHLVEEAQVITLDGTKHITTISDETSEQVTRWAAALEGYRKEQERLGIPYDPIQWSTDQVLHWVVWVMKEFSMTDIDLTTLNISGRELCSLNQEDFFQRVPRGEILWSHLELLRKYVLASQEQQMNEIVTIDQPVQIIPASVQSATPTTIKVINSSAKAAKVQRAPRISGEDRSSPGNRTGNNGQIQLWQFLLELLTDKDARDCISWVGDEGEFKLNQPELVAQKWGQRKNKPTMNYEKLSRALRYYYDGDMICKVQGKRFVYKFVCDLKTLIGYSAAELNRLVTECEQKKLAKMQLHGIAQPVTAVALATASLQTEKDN
# Method in brief: as §1
# [4] = biological target: T4, ERG (Homo sapiens, UniProt P11308 1-479); conditions: protein: recombinant; tags: N-terminal GST; dsDNA, one strand shown
# T4 sequence: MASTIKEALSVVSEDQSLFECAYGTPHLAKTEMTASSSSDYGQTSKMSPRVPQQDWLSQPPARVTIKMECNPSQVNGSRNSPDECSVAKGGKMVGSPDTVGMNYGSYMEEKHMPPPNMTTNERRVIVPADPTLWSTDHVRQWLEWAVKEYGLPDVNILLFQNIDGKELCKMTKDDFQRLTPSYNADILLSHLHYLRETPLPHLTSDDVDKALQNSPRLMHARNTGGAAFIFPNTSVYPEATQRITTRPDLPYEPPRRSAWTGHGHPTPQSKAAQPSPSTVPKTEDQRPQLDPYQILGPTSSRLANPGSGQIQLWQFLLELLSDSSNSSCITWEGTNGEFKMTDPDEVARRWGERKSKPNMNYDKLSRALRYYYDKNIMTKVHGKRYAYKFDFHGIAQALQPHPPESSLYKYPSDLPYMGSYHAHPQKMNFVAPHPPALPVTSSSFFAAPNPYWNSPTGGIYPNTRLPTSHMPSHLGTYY
# Method in brief: as §1
# [5] = biological target: ELF1 (Homo sapiens, UniProt P32519 1-619); conditions: protein: recombinant; tags: N-terminal GST; dsDNA, one strand shown
# Method in brief: as §1
# [6] = biological target: T5, EHF (Homo sapiens, UniProt Q9NZC4 1-300); conditions: protein: recombinant; tags: N-terminal GST; dsDNA, one strand shown
# T5 sequence: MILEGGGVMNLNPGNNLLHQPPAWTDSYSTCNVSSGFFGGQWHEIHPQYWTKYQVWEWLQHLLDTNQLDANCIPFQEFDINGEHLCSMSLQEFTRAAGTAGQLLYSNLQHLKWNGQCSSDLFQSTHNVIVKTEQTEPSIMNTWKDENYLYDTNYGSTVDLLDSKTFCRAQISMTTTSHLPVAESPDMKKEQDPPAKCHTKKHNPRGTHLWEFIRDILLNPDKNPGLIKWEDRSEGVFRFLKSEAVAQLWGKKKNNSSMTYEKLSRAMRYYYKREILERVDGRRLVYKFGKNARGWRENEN
# Method in brief: as §1
# [7] = biological target: SPI1 (Homo sapiens, UniProt P17947 1-270); conditions: protein: recombinant; tags: N-terminal GST; dsDNA, one strand shown
# Method in brief: as §1
# [8] = biological target: SPIB (Homo sapiens, UniProt Q01892 1-262); conditions: protein: recombinant; tags: N-terminal GST; dsDNA, one strand shown
# Method in brief: as §1
# [9] = biological target: T6, ELK3 (Homo sapiens, UniProt P41970 1-407); conditions: protein: recombinant; tags: N-terminal GST; dsDNA, one strand shown
# T6 sequence: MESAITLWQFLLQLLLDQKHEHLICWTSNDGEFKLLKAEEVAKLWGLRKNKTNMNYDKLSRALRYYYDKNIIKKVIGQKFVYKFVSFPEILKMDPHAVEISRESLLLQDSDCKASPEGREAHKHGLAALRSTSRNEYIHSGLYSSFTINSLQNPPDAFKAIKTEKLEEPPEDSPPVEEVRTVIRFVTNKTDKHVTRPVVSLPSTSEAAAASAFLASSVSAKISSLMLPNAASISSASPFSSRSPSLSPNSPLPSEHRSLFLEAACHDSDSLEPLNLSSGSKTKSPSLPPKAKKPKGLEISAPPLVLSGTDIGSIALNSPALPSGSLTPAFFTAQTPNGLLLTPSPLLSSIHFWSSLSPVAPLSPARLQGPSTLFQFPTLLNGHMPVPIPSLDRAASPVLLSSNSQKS
# Method in brief: as §1
# [10] = biological target: T7, FEV (Homo sapiens, UniProt Q99581 1-238); conditions: protein: recombinant; tags: N-terminal GST; dsDNA, one strand shown
# T7 sequence: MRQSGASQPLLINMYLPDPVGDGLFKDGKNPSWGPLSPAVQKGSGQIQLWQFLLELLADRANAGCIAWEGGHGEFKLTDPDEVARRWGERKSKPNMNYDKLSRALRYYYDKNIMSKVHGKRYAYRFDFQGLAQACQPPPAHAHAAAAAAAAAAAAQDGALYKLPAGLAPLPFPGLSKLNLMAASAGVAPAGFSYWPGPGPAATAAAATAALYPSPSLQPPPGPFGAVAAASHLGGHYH
# Method in brief: as §1
# [11] = biological target: ETV5 (Homo sapiens, UniProt P41161 1-510); conditions: protein: recombinant; tags: N-terminal GST; dsDNA, one strand shown
# Method in brief: as §1
# [12] = biological target: HSF1 (Homo sapiens, UniProt Q00613 1-529); conditions: protein: recombinant; tags: N-terminal GST; chain copies: 3; dsDNA, one strand shown
# Method in brief: as §1
# [13] = biological target: T8, SPIC (Homo sapiens, UniProt Q8N5J4 1-248); conditions: protein: recombinant; tags: N-terminal GST; dsDNA, one strand shown
# T8 sequence: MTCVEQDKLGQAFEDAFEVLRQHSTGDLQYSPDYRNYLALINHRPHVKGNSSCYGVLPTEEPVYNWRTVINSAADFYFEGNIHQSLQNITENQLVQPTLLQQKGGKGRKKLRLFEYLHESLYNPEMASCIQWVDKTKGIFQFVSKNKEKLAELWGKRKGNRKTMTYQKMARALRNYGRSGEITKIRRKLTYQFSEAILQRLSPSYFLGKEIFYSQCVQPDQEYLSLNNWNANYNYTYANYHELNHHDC
# Method in brief: as §1
# [14] = biological target: ELF4 (Homo sapiens, UniProt Q99607 1-663); conditions: protein: recombinant; tags: N-terminal GST; dsDNA, one strand shown
# Method in brief: as §1
# [15] = biological target: T9, ELK4 (Homo sapiens, UniProt P28324-2 1-405); conditions: protein: recombinant; tags: N-terminal GST; dsDNA, one strand shown
# T9 sequence: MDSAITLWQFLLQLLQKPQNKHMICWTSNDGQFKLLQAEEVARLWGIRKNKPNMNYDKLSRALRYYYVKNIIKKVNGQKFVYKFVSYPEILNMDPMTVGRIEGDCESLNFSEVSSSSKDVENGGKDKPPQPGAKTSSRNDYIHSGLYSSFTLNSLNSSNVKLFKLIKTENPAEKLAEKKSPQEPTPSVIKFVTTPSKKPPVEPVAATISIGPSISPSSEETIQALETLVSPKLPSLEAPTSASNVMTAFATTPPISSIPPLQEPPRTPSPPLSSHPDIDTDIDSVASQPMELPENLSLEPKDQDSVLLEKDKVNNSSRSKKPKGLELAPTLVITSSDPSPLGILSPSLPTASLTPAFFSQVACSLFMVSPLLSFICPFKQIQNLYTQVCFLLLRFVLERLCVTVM
# Method in brief: as §1
# [16] = biological target: T10, ETV2 (Homo sapiens, UniProt O00321 1-342); conditions: protein: recombinant; tags: N-terminal GST; dsDNA, one strand shown
# T10 sequence: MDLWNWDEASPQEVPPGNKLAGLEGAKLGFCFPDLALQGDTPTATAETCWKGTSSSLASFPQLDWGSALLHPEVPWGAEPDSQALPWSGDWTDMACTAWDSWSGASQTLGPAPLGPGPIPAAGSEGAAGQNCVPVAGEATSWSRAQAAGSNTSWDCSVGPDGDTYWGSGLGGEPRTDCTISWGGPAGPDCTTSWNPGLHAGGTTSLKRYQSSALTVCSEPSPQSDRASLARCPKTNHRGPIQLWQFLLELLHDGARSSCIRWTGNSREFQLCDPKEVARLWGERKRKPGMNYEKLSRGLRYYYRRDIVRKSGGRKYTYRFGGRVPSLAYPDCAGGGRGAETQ
# Method in brief: as §1
# [17] = biological target: T11, ELF3 (Homo sapiens, UniProt P78545 1-371); conditions: protein: recombinant; tags: N-terminal GST; dsDNA, one strand shown
# T11 sequence: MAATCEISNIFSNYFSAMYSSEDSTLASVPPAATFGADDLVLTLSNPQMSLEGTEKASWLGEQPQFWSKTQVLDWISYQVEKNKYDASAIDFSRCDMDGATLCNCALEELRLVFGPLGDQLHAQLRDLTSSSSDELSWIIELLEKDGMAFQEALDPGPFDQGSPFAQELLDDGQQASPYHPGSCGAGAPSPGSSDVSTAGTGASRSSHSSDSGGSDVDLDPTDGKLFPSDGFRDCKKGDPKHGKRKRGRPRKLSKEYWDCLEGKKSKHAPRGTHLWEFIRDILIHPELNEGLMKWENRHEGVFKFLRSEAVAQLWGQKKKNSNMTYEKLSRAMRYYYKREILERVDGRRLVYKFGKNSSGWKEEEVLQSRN
# Method in brief: as §1
# [18] = biological target: CRX (Homo sapiens, UniProt O43186 1-299); conditions: protein: recombinant; tags: N-terminal GST; dsDNA, one strand shown
# Method in brief: as §1
# [19] = biological target: ETV1 (Homo sapiens, UniProt P50549 1-477); conditions: protein: recombinant; tags: N-terminal GST; dsDNA, one strand shown
# Method in brief: as §1
# HSF1, sequence (Q00613 whole entry): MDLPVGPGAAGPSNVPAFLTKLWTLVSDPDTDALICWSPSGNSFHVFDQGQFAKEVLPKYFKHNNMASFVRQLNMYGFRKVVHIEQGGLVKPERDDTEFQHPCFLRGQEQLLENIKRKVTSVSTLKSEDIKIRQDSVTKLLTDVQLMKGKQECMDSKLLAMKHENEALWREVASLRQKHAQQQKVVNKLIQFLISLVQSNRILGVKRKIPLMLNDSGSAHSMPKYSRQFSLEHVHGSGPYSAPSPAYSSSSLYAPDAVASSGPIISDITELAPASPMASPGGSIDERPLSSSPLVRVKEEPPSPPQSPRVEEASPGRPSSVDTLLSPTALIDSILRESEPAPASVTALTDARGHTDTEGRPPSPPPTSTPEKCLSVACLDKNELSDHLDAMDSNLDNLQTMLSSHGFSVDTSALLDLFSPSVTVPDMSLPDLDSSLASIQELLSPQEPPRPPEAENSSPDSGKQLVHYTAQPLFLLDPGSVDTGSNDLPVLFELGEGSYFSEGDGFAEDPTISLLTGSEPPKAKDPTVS
# ETV1, sequence (P50549 whole entry): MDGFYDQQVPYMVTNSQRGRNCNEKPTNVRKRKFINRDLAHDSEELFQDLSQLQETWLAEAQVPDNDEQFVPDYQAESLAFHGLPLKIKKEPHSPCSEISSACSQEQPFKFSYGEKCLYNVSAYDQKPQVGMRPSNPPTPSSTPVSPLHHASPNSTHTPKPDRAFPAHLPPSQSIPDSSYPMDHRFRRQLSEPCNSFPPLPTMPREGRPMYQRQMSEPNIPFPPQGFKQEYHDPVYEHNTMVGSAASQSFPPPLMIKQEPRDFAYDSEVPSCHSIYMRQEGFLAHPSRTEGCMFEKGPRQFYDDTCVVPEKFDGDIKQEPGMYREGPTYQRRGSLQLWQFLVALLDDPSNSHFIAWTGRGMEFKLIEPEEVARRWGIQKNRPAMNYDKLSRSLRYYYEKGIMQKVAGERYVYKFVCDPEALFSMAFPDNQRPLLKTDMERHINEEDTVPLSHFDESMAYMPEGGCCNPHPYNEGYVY
# ETV5, sequence (P41161 whole entry): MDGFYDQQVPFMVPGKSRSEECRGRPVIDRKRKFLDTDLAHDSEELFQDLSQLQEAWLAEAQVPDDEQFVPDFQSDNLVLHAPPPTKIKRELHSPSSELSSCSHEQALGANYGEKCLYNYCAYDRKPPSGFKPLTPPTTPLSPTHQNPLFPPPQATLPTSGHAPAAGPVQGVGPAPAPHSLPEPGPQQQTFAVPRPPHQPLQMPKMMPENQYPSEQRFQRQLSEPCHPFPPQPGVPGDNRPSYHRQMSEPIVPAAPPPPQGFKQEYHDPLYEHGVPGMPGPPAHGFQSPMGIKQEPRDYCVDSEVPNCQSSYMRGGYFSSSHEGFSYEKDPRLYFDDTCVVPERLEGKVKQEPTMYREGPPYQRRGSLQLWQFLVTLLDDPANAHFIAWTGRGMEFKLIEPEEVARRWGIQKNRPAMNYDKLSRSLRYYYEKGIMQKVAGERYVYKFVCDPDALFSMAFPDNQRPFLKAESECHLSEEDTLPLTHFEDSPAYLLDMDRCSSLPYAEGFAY
# CRX, sequence (O43186 whole entry): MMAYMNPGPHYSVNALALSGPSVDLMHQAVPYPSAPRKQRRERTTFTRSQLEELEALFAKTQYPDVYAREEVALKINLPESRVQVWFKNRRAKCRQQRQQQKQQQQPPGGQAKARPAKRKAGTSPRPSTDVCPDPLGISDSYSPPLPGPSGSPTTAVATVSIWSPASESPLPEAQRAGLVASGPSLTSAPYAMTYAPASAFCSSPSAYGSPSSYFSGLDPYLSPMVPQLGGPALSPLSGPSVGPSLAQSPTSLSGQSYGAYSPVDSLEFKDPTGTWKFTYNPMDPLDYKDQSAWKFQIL
# SPIB, sequence (Q01892 whole entry): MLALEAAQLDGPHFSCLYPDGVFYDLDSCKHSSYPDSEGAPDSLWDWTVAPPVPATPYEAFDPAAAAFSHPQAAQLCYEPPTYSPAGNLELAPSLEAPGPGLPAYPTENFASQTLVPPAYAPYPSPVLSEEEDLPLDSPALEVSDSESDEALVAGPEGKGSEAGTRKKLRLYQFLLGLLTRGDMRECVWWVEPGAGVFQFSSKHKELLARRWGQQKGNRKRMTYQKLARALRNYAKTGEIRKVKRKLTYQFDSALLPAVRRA
# ELF4, sequence (Q99607 whole entry): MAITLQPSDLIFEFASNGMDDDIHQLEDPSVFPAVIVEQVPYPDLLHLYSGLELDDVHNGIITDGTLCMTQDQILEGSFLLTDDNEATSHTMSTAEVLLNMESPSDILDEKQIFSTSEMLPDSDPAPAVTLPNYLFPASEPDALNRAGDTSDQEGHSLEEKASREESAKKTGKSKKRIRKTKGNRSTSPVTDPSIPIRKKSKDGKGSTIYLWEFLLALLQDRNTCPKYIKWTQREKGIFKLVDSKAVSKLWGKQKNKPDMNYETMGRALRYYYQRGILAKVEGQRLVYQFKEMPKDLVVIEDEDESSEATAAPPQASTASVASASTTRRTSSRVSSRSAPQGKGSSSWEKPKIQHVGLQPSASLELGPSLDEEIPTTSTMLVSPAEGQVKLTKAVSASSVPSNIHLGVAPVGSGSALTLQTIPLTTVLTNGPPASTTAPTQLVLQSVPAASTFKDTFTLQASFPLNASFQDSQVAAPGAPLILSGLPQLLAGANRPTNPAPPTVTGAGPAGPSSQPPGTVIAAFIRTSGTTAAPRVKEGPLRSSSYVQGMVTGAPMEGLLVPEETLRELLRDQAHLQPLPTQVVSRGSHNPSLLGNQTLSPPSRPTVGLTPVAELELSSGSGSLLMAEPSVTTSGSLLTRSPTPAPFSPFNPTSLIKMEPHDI
# ELF1, sequence (P32519 whole entry): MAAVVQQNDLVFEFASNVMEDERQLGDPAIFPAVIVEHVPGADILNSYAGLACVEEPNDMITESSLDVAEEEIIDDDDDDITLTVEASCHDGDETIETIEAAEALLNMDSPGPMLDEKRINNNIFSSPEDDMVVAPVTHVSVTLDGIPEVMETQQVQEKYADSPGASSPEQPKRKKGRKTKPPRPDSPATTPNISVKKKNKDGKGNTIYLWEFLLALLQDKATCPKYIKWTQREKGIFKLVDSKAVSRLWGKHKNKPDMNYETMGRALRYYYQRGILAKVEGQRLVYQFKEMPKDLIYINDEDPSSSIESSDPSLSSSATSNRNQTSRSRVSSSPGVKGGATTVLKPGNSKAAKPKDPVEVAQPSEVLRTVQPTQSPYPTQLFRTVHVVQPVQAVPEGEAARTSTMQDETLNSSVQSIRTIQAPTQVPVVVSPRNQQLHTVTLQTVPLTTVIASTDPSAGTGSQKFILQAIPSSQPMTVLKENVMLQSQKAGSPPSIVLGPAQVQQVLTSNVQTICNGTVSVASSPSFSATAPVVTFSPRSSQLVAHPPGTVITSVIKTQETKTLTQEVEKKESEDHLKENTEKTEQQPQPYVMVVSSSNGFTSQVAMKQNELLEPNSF
sequence,measurement,setting,value
GAAAAT,binding signal,[1],"1.16 fold enrichment (6-mer frequency, TF over GST control)"
same,binding signal,[2],"1.07 fold enrichment (6-mer frequency, TF over GST control)"
same,binding signal,[3],"1.16 fold enrichment (6-mer frequency, TF over GST control)"
same,binding signal,[4],"1.07 fold enrichment (6-mer frequency, TF over GST control)"
same,binding signal,[5],"1.04 fold enrichment (6-mer frequency, TF over GST control)"
same,binding signal,[6],"1.14 fold enrichment (6-mer frequency, TF over GST control)"
same,binding signal,[7],"1.14 fold enrichment (6-mer frequency, TF over GST control)"
same,binding signal,[8],"1.18 fold enrichment (6-mer frequency, TF over GST control)"
same,binding signal,[9],"1.04 fold enrichment (6-mer frequency, TF over GST control)"
same,binding signal,[10],"1.07 fold enrichment (6-mer frequency, TF over GST control)"
same,binding signal,[11],"1.16 fold enrichment (6-mer frequency, TF over GST control)"
same,binding signal,[12],"1.49 fold enrichment (6-mer frequency, TF over GST control)"
same,binding signal,[13],"1.09 fold enrichment (6-mer frequency, TF over GST control)"
same,binding signal,[14],"1.14 fold enrichment (6-mer frequency, TF over GST control)"
same,binding signal,[15],"1.01 fold enrichment (6-mer frequency, TF over GST control)"
same,binding signal,[16],"1.17 fold enrichment (6-mer frequency, TF over GST control)"
same,binding signal,[17],"1.09 fold enrichment (6-mer frequency, TF over GST control)"
same,binding signal,[18],"1.2 fold enrichment (6-mer frequency, TF over GST control)"
same,binding signal,[19],"1.02 fold enrichment (6-mer frequency, TF over GST control)"
